This passage reports log fold change Tl+ flux results from PubChem BioAssay.

Molecules are shown by their SMILES. Values without a mark were called inactive. Active and inactive are the calls of the source.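 How the source made its calls: active means thallium flux through the channel raised or lowered by more than 3 SD from vehicle-only wells, actives on both sides; inactive means the rest.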

Common to all, as to assay: BK channel mutant inhibitors and activators – cell-based, U2OS BacMam, thallium flux, beta subunits, selectivity assay, profiling panel (AID 1259406);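 further: initial slope of Thallos dye fluorescence rise after thallium is added; log ratio against the mean of 0.3% DMSO vehicle wells on the same plate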
The test system of assay [1] is F380Y. The conditions noted are these: U2OS BacMam BK variants, at 30 µM.
Assay [2] relates to F380Y/beta1. The conditions noted are these: U2OS BacMam BK variants, at 30 µM.
Assay [3] has as its system F380Y/beta2Delta. Conditions: U2OS BacMam BK variants, at 30 µM.
Assay [4] relates to F380Y/beta4. The conditions noted are these: U2OS BacMam BK variants, at 30 µM.
The target of assay [5] is Calcium-activated potassium channel subunit alpha-1 (Homo sapiens) + Leucine-rich repeat-containing protein 26 (Homo sapiens) (UniProt Q12791+Q2I0M4). Conditions: U2OS BacMam BK variants, F380Y/Slo1WT/gamma1, at 30 µM.
Assay [6] deals with R275C. The conditions noted are these: U2OS BacMam BK variants, at 30 µM.
Assay [7] has as its system R275C/beta1. Conditions: U2OS BacMam BK variants, at 30 µM.
Assay [8] has as its system R275C/beta2Delta. The conditions noted are these: U2OS BacMam BK variants, at 30 µM.
Assay [9] has as its system R275C/beta4. The conditions noted are these: U2OS BacMam BK variants, at 30 µM.
Assay [10] has as its system R275C/Slo1WT/beta2. The conditions noted are these: U2OS BacMam BK variants, at 30 µM.

Chain of Calcium-activated potassium channel subunit alpha-1 (Homo sapiens) + Leucine-rich repeat-containing protein 26 (Homo sapiens) (Q2I0M4 whole entry, looked up, one chain of several): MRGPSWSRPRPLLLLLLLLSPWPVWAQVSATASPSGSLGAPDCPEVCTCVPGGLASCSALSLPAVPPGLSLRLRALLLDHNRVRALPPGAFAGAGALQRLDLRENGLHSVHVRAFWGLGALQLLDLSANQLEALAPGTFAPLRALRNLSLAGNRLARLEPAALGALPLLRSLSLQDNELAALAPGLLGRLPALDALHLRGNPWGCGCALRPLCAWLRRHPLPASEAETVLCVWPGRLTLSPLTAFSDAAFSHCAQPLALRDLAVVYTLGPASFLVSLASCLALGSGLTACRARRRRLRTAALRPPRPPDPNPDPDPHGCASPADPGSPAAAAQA

On to `COc1cccc(C=NNC(=O)C2CCCN(C(=S)NNC3CC4C=CC3C4)CC2)c1O` (stereo not given), for which the log fold change Tl+ flux in assay [1] is 0.0111; in [2], -0.0549; in [3], -0.0296; in assay [4], 0.0197; in assay [5], 0.0309; in assay [6], -0.00837. The log fold change Tl+ flux is 0.0189 in assay [7], -0.0281 in assay [8], -0.00446 in [9] and 0.00307 in [10].

With `Cc1cc(NS(=O)(=O)c2ccc(NC(=O)c3nccnc3C(=O)O)cc2)no1`, the log fold change Tl+ flux was -0.0365 in [1]; 0.00855 in assay [2]; -0.054 in assay [3]; -0.0573 in assay [4]; -0.136 (active) in assay [5]; -0.0122 in [6]. For the same compound, the log fold change Tl+ flux in assay [7] was 0.022; in assay [8] it was -0.0352; in assay [9], 0.0165; in assay [10], -0.0416.

In the case of `CC(C)(C)c1cc(-c2nc(-c3ccc(C(F)(F)F)cc3)no2)n(Cc2ccccc2)n1`, the log fold change Tl+ flux was -0.0279 in [1]; -0.0164 in assay [2]; -0.0472 in assay [3]; 0.0114 in assay [4]; -0.0649 in assay [5]; 0.0485 in assay [6]. Further, the log fold change Tl+ flux was -0.0238 in [7], -0.0138 in [8], 0.0105 in assay [9] and 0.0318 in [10].

`Cn1cnc2cccc(F)c2c1=N`: the log fold change Tl+ flux in assay [1] was -0.0259; in [2], 0.000586; in assay [3], -0.0156; in [4], 0.0474; in assay [5] it was 0.038; in [6], 0.0169. Besides, the log fold change Tl+ flux was 0.0241 in [7], -0.00275 in [8], 0.00326 in [9] and 0.0172 in assay [10].

As for `COc1ccc(C(C)=NO)cc1CN1CCCC1`, the log fold change Tl+ flux in assay [1] was 0.00748; in [2] it was 0.0291; in [3] it was 0.0236; in assay [4], 0.062; in assay [5], 0.0507; in [6], 0.0203. The log fold change Tl+ flux in assay [7] was 0.0511; in assay [8] it was -0.0181; in assay [9], -0.0237; in assay [10] it was 0.0863.

With `O=C1CSCC(=O)N1c1csc(C(F)(F)F)c1-c1ccccc1`, the log fold change Tl+ flux was -0.0223 in [1]; 0.0869 (active) in assay [2]; -0.00325 in assay [3]; 0.0035 in assay [4]; 0.0169 in assay [5]; 0.0132 in [6]. The log fold change Tl+ flux is 0.122 (active) in [7], 0.0241 in assay [8], 0.11 (active) in assay [9] and -0.00785 in [10].

With `O=c1[nH]cnc2scc(-c3cccs3)c12`, the log fold change Tl+ flux in assay [1] was -0.0452; in [2], -0.0118; in assay [3], 0.0191; in [4] it was 0.0165; in assay [5], -0.0657; in assay [6], -0.0434. For the same compound, the log fold change Tl+ flux in assay [7] is 0.00866; in assay [8], -0.0381; in [9], 0.0239; in [10], -0.0542.

`CCOC(=O)C1CCC(C(=O)OCC)N1C(=O)Nc1ccc(Cl)cc1` (stereo not given): the log fold change Tl+ flux in assay [1] is 0.046; in assay [2], 0.00842; in assay [3] it was 0.0313; in assay [4], -0.0525; in assay [5], -0.0039; in [6], 0.0639. In addition, the log fold change Tl+ flux was 0.0271 in [7], 0.0385 in assay [8], 0.0217 in assay [9] and -0.00903 in assay [10].

On to `CN(NC(=O)c1ccc(Cl)s1)c1cnn(-c2cc(Cl)cc(Cl)c2)c(=O)c1Cl`, for which the log fold change Tl+ flux in assay [1] is 0.0366; in assay [2], -0.0161; in [3] it was 0.019; in [4], 0.00909; in assay [5] it was -0.0561; in [6], -0.0148. Besides, the log fold change Tl+ flux in assay [7] was 0.00182; in [8] it was 0.046; in assay [9] it was -0.0313; in assay [10] it was -0.00119.

In the case of `O=C(CCN1CCOCC1)Nc1cc(Cl)cc(Cl)c1`, the log fold change Tl+ flux in assay [1] is 0.0457; in assay [2], 0.0335; in assay [3], 0.00661; in assay [4], 0.024; in [5], -0.0241; in [6], 0.0216. The log fold change Tl+ flux in assay [7] is 0.0618; in assay [8] it was 0.0272; in [9], 0.0419; in assay [10], -0.0333.

For the compound `CSC(=S)NNC(=O)c1ccc(C(F)(F)F)cc1`, the log fold change Tl+ flux in assay [1] was 0.0858; in assay [2], 0.233 (active); in assay [3] it was 0.0998; in [4] it was 0.29 (active); in [5], 0.1; in assay [6], 0.134 (active). For the same compound, the log fold change Tl+ flux in assay [7] was 0.158 (active); in assay [8], 0.0788; in assay [9], 0.305 (active); in assay [10], 0.232 (active).

`CCOC(=O)C1CCCN(C(=O)Nc2c(-c3ccccc3)noc2C)C1` (stereo not given): the log fold change Tl+ flux in assay [1] is 0.0297; in [2], -0.0223; in assay [3] it was -0.00149; in [4] it was 0.0159; in assay [5], 0.00293; in assay [6], -0.0483. The log fold change Tl+ flux in assay [7] is -0.0144; in [8] it was -0.0161; in assay [9], -0.0185; in assay [10] it was 0.00733.

Regarding `O=c1[nH]c2ccc(Cl)cc2c2oc(-c3ccccc3)nc12`, the log fold change Tl+ flux in [1] was -0.0228; in assay [2], 0.00567; in [3], -0.059; in assay [4] it was -0.0224; in assay [5], -0.0128; in assay [6], 0.01. Besides, the log fold change Tl+ flux in assay [7] was 0.031; in assay [8], 0.0322; in assay [9], 0.0357; in assay [10] it was -0.0021.
